According to PubChem BioAssay (NCATS):
Records with an inconclusive call do not appear. Activity calls are given as the source filed them. Calls come from the whole dose curve.

Target: Peroxisome proliferator-activated receptor delta (Homo sapiens) (UniProt Q03181)
Test: qHTS assay for small molecule agonists of peroxisome proliferator-activated receptor delta signaling (AID 588534);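 note: 0% = DMSO basal wells and 100% = positive control agonist at 10 µM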
Details: HEK293T PPARdelta-UAS-bla, beta-lactamase ratio, 18 h; series mostly up to 76.7 µM; activation: at the top concentration
Outline: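 Cells carrying a PPAR-delta beta-lactamase reporter were treated with compounds for 18 h at 37 °C in agonist mode. CCF4 fluorescence was read after 2 h; EC50 and efficacy from Hill fits.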

Sequence of Peroxisome proliferator-activated receptor delta (Homo sapiens) (Q03181 whole entry, looked up): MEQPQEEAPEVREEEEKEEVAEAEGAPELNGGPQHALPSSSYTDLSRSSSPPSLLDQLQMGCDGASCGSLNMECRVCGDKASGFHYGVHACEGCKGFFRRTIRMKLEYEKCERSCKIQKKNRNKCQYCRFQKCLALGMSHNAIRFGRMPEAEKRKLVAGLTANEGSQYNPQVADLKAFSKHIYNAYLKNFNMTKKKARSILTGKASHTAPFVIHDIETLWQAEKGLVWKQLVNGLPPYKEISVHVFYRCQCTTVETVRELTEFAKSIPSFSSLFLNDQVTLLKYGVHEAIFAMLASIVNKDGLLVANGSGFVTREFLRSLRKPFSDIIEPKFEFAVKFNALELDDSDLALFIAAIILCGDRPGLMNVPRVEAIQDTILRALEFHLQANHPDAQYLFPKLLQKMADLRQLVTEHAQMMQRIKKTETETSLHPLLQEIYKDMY

| SMILES | activation | outcome |
| --- | --- | --- |
| O=C1CCCCC1 | 8.74% (inactive) |  |
| O=C1CCCC/C=C/CCCCCCCCCO1 | -1.89% (inactive) |  |
| CCCCCCCCC/C=C/CC1CC(=O)OC1=O (centres undefined) | 5.98% (inactive) |  |
| ICCc1ccccc1 | 2.06% (inactive) |  |
| Cc1cccc(C(=O)O)c1[N+](=O)[O-] | 6.01% (inactive) |  |
| Nc1nc(N)nc(-c2ccccc2)n1 | -0.968% (inactive) |  |
| CC(CCC(=O)O)(c1ccc(O)cc1)c1ccc(O)cc1 |  | inactive |
| CC(C)(C)OCC1CO1 (centres undefined) | 11.4% (inactive) |  |
| O=C(Cl)c1ccc(C(=O)Cl)cc1 | -1.63% (inactive) |  |
| O=C(Cl)c1c(Cl)cccc1Cl | -4.13% (inactive) |  |
| Cc1ccccc1C=O | -1.44% (inactive) |  |
| CCCCOCCOCCOC(C)=O | -2.3% (inactive) |  |
| CCOC(C)=O | 8.97% (inactive) |  |
| O=[N+]([O-])c1c(Cl)cc(Cl)cc1Cl | 7.3% (inactive) |  |
| CCCCCCCCC(=O)O | 0.447% (inactive) |  |
| OC1CCCC1 | -2.62% (inactive) |  |
| Cc1cc(C)c(N)c(Cl)c1 | -7.19% (inactive) |  |
| CCCCC(CC)C(=O)OCCOCCOCCOC(=O)C(CC)CCCC (centres undefined) | -9.72% (inactive) |  |
| CCSC(=O)N(CC(C)C)CC(C)C | 5.27% (inactive) |  |
| CCCCN(CCCC)CCCCCCN(CCCC)CCCC | 0.503% (inactive) |  |

| SMILES | activation | outcome |
| --- | --- | --- |
| Nc1nccs1 | 0.396% (inactive) |  |
| Cc1ccc2c(c1)C(=O)OC2=O | 1.17% (inactive) |  |
| O=[N+]([O-])c1ccccc1CCO | -2.16% (inactive) |  |
| CC(C)C(=O)OC(=O)C(C)C | 0.312% (inactive) |  |
| CCCCC/C=C\C/C=C\CCCCCCCC(=O)OC | -0.472% (inactive) |  |
| Nc1nc(CC(=O)O)cs1 | 3.58% (inactive) |  |
| ON=C1CCCCC1 | 8.04% (inactive) |  |
| CC(=O)Nc1ccccc1C | 6.63% (inactive) |  |
| COc1c(Cl)ccc(Cl)c1C(=O)O | 0.804% (inactive) |  |
| COC(=O)C(C)Oc1ccc(Oc2ncc(C(F)(F)F)cc2Cl)cc1 (centres undefined) | -11.1% (inactive) |  |
| CC(C)(C)c1ccc(OCC2CO2)cc1 (centres undefined) | 3.41% (inactive) |  |
| COC(OC)(C(=O)c1ccccc1)c1ccccc1 | 7.67% (inactive) |  |
| CCOC(=O)C1=NN(c2ccc(Cl)cc2Cl)C(C)(C(=O)OCC)C1 (centres undefined) | 2.37% (inactive) |  |
| CC(C)(C)C(O)/C(=C\c1ccc(Cl)cc1)n1cncn1 (centres undefined) | -4.73% (inactive) |  |
| CCCCOCCOCCSC#N | -11.7% (inactive) |  |
| Clc1nc(Cl)c(Cl)c(Cl)c1Cl | -4.3% (inactive) |  |
| CC/C=C/CCCCCCCCCCOC(C)=O | 1.34% (inactive) |  |
| Cc1cscn1 | 4.87% (inactive) |  |
| Cc1cccc(C(=O)O)c1 | -3.09% (inactive) |  |
